# Measured values: the supplement of paper PMC8728848
# The sample as a whole holds a higher share of the strongest signals than the screen did.
# B1: SAOUHSC 02783 (Staphylococcus aureus), Q5HD69 (protein)
# chain: MIHSKKLTLGICLVLLIILIVGYVIMTKTNGRNAQIKDTFNQTLKLYPTKNLDDFYDKEGFRDQEFKKGDKGTWIVNSEMVIEPKGKDMETRGMVLYINRNTRTTKGYYFISEMTDDSNGRPKDDEKRYPVKMEHNKIIPTKPLPNDKLKKEIENFKFFVQYGNFKDINDYKDGDISYNPNVPSYSAKYQLNNDDYNVQQLRKRYDIPTKQAPKLLLKGDGDLKGSSVGSRSLEFTFVENKEENIYFTDSVQYTPSEDTRYESN
# Tests used:
# Test in all cases: glycan array binding signal (z-score within array); higher = stronger binding
# Settings in all cases: glycan notation: IUPAC condensed, linker removed
# [1] = biological target: Fuc(a1-2)Gal(b1-3)GlcNAc(b1-2)Man(a1-3)[Fuc(a1-2)Gal(b1-3)GlcNAc(b1-2)Man(a1-6)]Man(b1-4)GlcNAc(b1-4)[Fuc(a1-6)]GlcNAc
# Outline: (§1)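 Arrays were curated from the Consortium for Functional Glycomics database, 3228 in total, and kept only where the protein sequence was available. Binding is expressed as a within-array Z-score. This score was averaged across arrays of the same protein sequence at different concentrations or buffers and across linkers, and negative values can be read as non-binding.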
# [2] = biological target: Fuc(a1-2)Gal(b1-4)GlcNAc(b1-3)Gal(b1-4)GlcNAc(b1-2)Man(a1-3)[Fuc(a1-2)Gal(b1-4)GlcNAc(b1-3)Gal(b1-4)GlcNAc(b1-2)Man(a1-6)]Man(b1-4)GlcNAc(b1-4)GlcNAc
# Outline: as §1
# [3] = biological target: Fuc(a1-2)Gal(b1-4)GlcNAc(b1-3)GalNAc
# Outline: as §1
# [4] = biological target: Fuc(a1-2)Gal(b1-4)[Fuc(a1-3)]GlcNAc(b1-2)[Fuc(a1-2)Gal(b1-4)[Fuc(a1-3)]GlcNAc(b1-4)]Man(a1-3)[Fuc(a1-2)Gal(b1-4)[Fuc(a1-3)]GlcNAc(b1-2)Man(a1-6)]Man(b1-4)GlcNAc(b1-4)GlcNAc
# Outline: as §1
# [5] = biological target: Fuc(a1-2)Gal(b1-4)[Fuc(a1-3)]GlcNAc(b1-3)Gal(b1-4)[Fuc(a1-3)]GlcNAc(b1-3)Gal(b1-4)[Fuc(a1-3)]GlcNAc
# Outline: as §1
# [6] = biological target: Fuc(a1-2)Gal6S(b1-4)Glc6S
# Outline: as §1
# [7] = biological target: Fuc(a1-2)[Gal(a1-3)]Gal(b1-4)GlcNAc(b1-2)Man(a1-3)[Fuc(a1-2)[Gal(a1-3)]Gal(b1-4)GlcNAc(b1-2)Man(a1-6)]Man(b1-4)GlcNAc(b1-4)[Fuc(a1-6)]GlcNAc
# Outline: as §1
# [8] = biological target: Gal(a1-3)Gal(b1-4)GlcNAc(b1-2)Man
# Outline: as §1
# [9] = biological target: Gal(b1-3)GalNAc(a1-3)[Fuc(a1-2)]Gal(b1-4)GlcNAc
# Outline: as §1
# Gal(b1-3)GalNAc(b1-3)Gal = biological target: Gal(b1-3)GalNAc(b1-3)Gal
# Outline: as §1
# Gal(b1-3)GlcNAc = biological target: Gal(b1-3)GlcNAc
# Outline: as §1
# [10] = biological target: Gal(b1-3)GlcNAc(b1-2)Man(a1-3)[GlcNAc(b1-4)][Gal(b1-3)GlcNAc(b1-2)Man(a1-6)]Man(b1-4)GlcNAc(b1-4)GlcNAc
# Outline: as §1
# [11] = biological target: Gal(b1-3)[GlcNAc(b1-6)]GalNAc
# Outline: as §1
# [12] = biological target: Gal(b1-4)GlcNAc(b1-2)Man(a1-3)[Gal(b1-4)GlcNAc(b1-2)Man(a1-6)][GlcNAc(b1-4)]Man(b1-4)GlcNAc(b1-4)[Fuc(a1-6)]GlcNAc
# Outline: as §1
# [13] = biological target: Gal(b1-4)GlcNAc(b1-2)Man(a1-3)[Man(a1-6)]Man(b1-4)GlcNAc(b1-4)GlcNAc
# Outline: as §1
# [14] = biological target: Gal(b1-4)GlcNAc(b1-3)Gal(b1-4)GlcNAc(b1-2)Man(a1-3)[Gal(b1-4)GlcNAc(b1-3)Gal(b1-4)GlcNAc(b1-2)Man(a1-6)]Man(b1-4)GlcNAc(b1-4)GlcNAc
# Outline: as §1
# Gal(b1-6)Gal = biological target: Gal(b1-6)Gal
# Outline: as §1
# [15] = biological target: Gal3S(b1-3)[Fuc(a1-4)]GlcNAc
# Outline: as §1
# [16] = biological target: Gal3S(b1-4)[Fuc(a1-3)]GlcNAc
# Outline: as §1
# Gal6S(b1-3)GlcNAc = biological target: Gal6S(b1-3)GlcNAc
# Outline: as §1
# GalNAc4S6S(b1-4)GlcNAc = biological target: GalNAc4S6S(b1-4)GlcNAc
# Outline: as §1
# GlcA(b1-6)Gal = biological target: GlcA(b1-6)Gal
# Outline: as §1
# [17] = biological target: GlcNAc(a1-4)Gal(b1-4)GlcNAc
# Outline: as §1
# [18] = biological target: GlcNAc(b1-2)Man(a1-3)[GlcNAc(b1-4)][GlcNAc(b1-2)Man(a1-6)]Man(b1-4)GlcNAc(b1-4)GlcNAc
# Outline: as §1
# [19] = biological target: GlcNAc(b1-2)[GlcNAc(b1-4)]Man(a1-3)[GlcNAc(b1-2)Man(a1-6)]Man(b1-4)GlcNAc(b1-4)GlcNAc
# Outline: as §1
# [20] = biological target: GlcNAc(b1-2)[GlcNAc(b1-4)]Man(a1-3)[GlcNAc(b1-4)][GlcNAc(b1-2)[GlcNAc(b1-6)]Man(a1-6)]Man(b1-4)GlcNAc(b1-4)GlcNAc
# Outline: as §1
# GlcNAc(b1-3)Fuc = biological target: GlcNAc(b1-3)Fuc
# Outline: as §1
# [21] = biological target: GlcNAc(b1-3)Gal(b1-3)GalNAc
# Outline: as §1
# [22] = biological target: GlcNAc(b1-3)Gal(b1-4)GlcNAc(b1-3)Gal(b1-4)GlcNAc(b1-2)Man(a1-3)[GlcNAc(b1-3)Gal(b1-4)GlcNAc(b1-3)Gal(b1-4)GlcNAc(b1-2)Man(a1-6)]Man(b1-4)GlcNAc(b1-4)GlcNAc
# Outline: as §1
# [23] = biological target: GlcNAc(b1-3)Gal(b1-4)GlcNAc(b1-3)Gal(b1-4)GlcNAc(b1-2)[GlcNAc(b1-3)Gal(b1-4)GlcNAc(b1-3)Gal(b1-4)GlcNAc(b1-6)]Man(a1-6)[GlcNAc(b1-3)Gal(b1-4)GlcNAc(b1-3)Gal(b1-4)GlcNAc(b1-2)Man(a1-3)]Man(b1-4)GlcNAc(b1-4)[Fuc(a1-6)]GlcNAc
# Outline: as §1
binder,measurement,setting,value
B1,glycan array binding signal (z-score),[1],2.61
same,glycan array binding signal (z-score),[2],-0.248
same,glycan array binding signal (z-score),[3],0.108
same,glycan array binding signal (z-score),[4],4.52
same,glycan array binding signal (z-score),[5],-0.71
same,glycan array binding signal (z-score),[6],0.515
same,glycan array binding signal (z-score),[7],-1.39
same,glycan array binding signal (z-score),[8],-0.596
same,glycan array binding signal (z-score),[9],-1.73
same,glycan array binding signal (z-score),Gal(b1-3)GalNAc(b1-3)Gal,-0.932
same,glycan array binding signal (z-score),Gal(b1-3)GlcNAc,0.236
same,glycan array binding signal (z-score),[10],3.09
same,glycan array binding signal (z-score),[11],-0.308
same,glycan array binding signal (z-score),[12],-0.077
same,glycan array binding signal (z-score),[13],5.18
same,glycan array binding signal (z-score),[14],2.58
same,glycan array binding signal (z-score),Gal(b1-6)Gal,0.805
same,glycan array binding signal (z-score),[15],-0.32
same,glycan array binding signal (z-score),[16],-0.324
same,glycan array binding signal (z-score),Gal6S(b1-3)GlcNAc,-0.599
same,glycan array binding signal (z-score),GalNAc4S6S(b1-4)GlcNAc,-0.245
same,glycan array binding signal (z-score),GlcA(b1-6)Gal,2.83
same,glycan array binding signal (z-score),[17],-0.454
same,glycan array binding signal (z-score),[18],-0.821
same,glycan array binding signal (z-score),[19],1.11
same,glycan array binding signal (z-score),[20],-0.289
same,glycan array binding signal (z-score),GlcNAc(b1-3)Fuc,-0.235
same,glycan array binding signal (z-score),[21],-0.447
same,glycan array binding signal (z-score),[22],2.6
same,glycan array binding signal (z-score),[23],2.84
